# Test results from PubChem BioAssay AID778 (Sanford-Burnham Center for Chemical Genomics, 2007).
# Among all 96,000 compounds or so, about 20,000 (21%) were called active.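 The calls were made as follows: active = CYP2C19 inhibition above a set limit at 5 µM in the primary screen (cut at about 50% in these data); inactive = the rest.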 The list is a sample of the results. Residues, ends and D or L forms follow the SMILES beside them. *: point of attachment. Bz = O=C(c1ccccc1)*
# Molecular target: Cytochrome P450 2C19 (Homo sapiens) (UniProt P33261)
# Sequence (P33261 whole entry, looked up): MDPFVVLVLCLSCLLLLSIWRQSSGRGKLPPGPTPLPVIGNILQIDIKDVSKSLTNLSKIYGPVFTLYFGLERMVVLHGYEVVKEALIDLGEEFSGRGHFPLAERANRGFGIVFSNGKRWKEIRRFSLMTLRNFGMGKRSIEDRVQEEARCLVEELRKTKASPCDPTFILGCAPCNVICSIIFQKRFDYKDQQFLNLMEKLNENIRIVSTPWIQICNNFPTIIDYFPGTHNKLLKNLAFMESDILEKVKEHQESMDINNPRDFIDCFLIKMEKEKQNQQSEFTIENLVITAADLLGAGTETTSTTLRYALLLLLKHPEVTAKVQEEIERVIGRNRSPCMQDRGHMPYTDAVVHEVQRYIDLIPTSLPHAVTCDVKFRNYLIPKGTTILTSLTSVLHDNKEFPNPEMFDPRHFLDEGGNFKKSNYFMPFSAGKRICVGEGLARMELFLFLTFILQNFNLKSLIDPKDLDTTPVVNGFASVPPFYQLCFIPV
# Assay: blockers of cytochrome P450 2C19 activity – biochemical, luminescence, ADME assay, primary screen (AID 778);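 also: plate controls were negative control wells for no effect and 2.5 mM tranylcypromine positive control for full effect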
# Details: CYP2C19 Supersomes, luciferin-H EGE luminescence, 30 min; at 5 µM; stronger effect = higher value
row,SMILES,inhibition
1,Cc1ccc(S(=O)(=O)c2nc(NCCCn3ccnc3)sc2Cl)cc1,99.4% (active)
2,COc1ccc(-c2nc(CS(=O)CC(=O)NCc3cccnc3)c(C)o2)cc1OC (stereo unspecified),24.2% (inactive)
3,CCOC(=O)c1c(-c2ccccc2)csc1NC(=S)NC(=O)c1ccccc1,-8.6% (inactive)
4,COC(=O)C(C)Oc1ccc2c(-c3cccc([N+](=O)[O-])c3)cc(=O)oc2c1 (stereo unspecified),28.8% (inactive)
5,CCn1c(CSc2nncn2-c2ccc(OC)cc2)nc2cc(S(=O)(=O)N(C)C)ccc21,21.5% (inactive)
6,CC1(C)Cc2cccc(OCC(=O)Nc3nccs3)c2O1,60.6% (active)
7,CCCCCn1c(SCCC(C)C)nc2c1c(=O)[nH]c(=O)n2C,8.6% (inactive)
8,Cc1cc(C)c2c(-n3cccc3)c(NC(=O)OCc3ccccc3)sc2n1,4.8% (inactive)
9,COc1ccc(Cl)cc1S(=O)(=O)Nc1cccc(C(=O)O)c1,13.4% (inactive)
10,O=C(Nc1ccc(Sc2ccc(Br)cc2)cc1)c1ccco1,6.9% (inactive)
11,COc1ccc(NC(=O)C2CCCN(S(=O)(=O)c3cccc4cccnc34)C2)cc1 (stereo unspecified),17.5% (inactive)
12,Cc1nn(-c2ncc(C(F)(F)F)cc2Cl)c(=O)n1-c1ccccc1,23.9% (inactive)
13,CCCOP(=O)(c1ccc(N(C)C)cc1)C(O)c1cc(OC)c(OC)c(OC)c1 (stereo unspecified),16.9% (inactive)
14,CCOc1ccc(CN(Cc2ccco2)S(=O)(=O)c2ccc(-n3cnnn3)c(OC)c2)cc1,57.7% (active)
15,COc1ccc2[nH]c3ccc(OC)cc3c2c1,29.9% (inactive)
16,O=C(Nc1cnn(Cc2ccc(Cl)cc2)c1)C1CCCC1,84.8% (active)
17,Cc1noc(C)c1C(=O)NC(C)c1ccc2c(c1)OCO2 (stereo unspecified),64.5% (active)
18,CC(C)(C)n1nnnc1C(c1ccc(F)cc1)N1CCN(Cc2ccc3c(c2)OCO3)CC1 (stereo unspecified),25.1% (inactive)
19,CC(CC(=O)Nc1cc(C(F)(F)F)ccc1Cl)c1ccccc1 (stereo unspecified),61% (active)
20,Cc1cccc(OCc2nnc(SCC(=O)N3CCN(C(=O)c4ccco4)CC3)n2C)c1C,1.1% (inactive)
21,CC(C)NC(=O)CCCn1c(=S)[nH]c2cc3c(cc2c1=O)OCO3,-9.6% (inactive)
22,CSc1ccc(S(=O)(=O)NCc2ccc(Cl)cc2)cc1,78.2% (active)
23,Cn1cc([N+](=O)[O-])c(C(=O)Nc2ccc3c(c2)OCCO3)n1,43.6% (inactive)
24,CN1CCN(CC(=O)Nc2sc3c(c2C#N)CCC(C(C)(C)C)C3)CC1 (stereo unspecified),26.1% (inactive)
25,FC(F)(F)c1cc(C(F)(F)F)c2ccc(N3CCN(c4ccccc4)CC3)nc2n1,-3.4% (inactive)
26,CC(C)(C)NC(=O)C(c1ccco1)N(Cc1ccc2c(c1)OCO2)C(=O)Cn1nnc2ccccc21 (stereo unspecified),48.8% (inactive)

row,SMILES,inhibition
1,O=C(Nc1cccc(NC(=O)N2CCN(c3ccccc3)CC2)c1)N1CCN(c2ccccc2)CC1,72% (active)
2,CCn1nnc(NC(=O)c2c(OC)cccc2OC)n1,-17.4% (inactive)
3,Cc1cnc(NC(=O)CSc2nnc(C)s2)s1,19.7% (inactive)
4,C#CCN1CC(C)/C(=N/O)CC1C (stereo unspecified),-17% (inactive)
5,CCC(=O)c1c[nH]c(C(=O)NCC2CCCO2)c1 (stereo unspecified),-4.8% (inactive)
6,O=c1oc2cc(O)ccc2cc1-c1ccc(F)cc1,32.1% (inactive)
7,COC(=O)c1sccc1-n1cccc1C(=O)C(=O)N1CCCCC1,31.2% (inactive)
8,CC1=CC(C)(C)N(C(=O)CSc2nnc(-c3ccccc3)o2)c2ccc(C)cc21,25.2% (inactive)
9,c1ccc(Nc2n[nH]nc2-c2ccccc2)cc1,84.7% (active)
10,COc1ccc(C(=O)NCc2cn3ccccc3n2)cc1,1.2% (inactive)
11,CN(C)c1ccc(/C=C2\NC(=S)N(Cc3ccccc3)C2=O)cc1,57.6% (active)
12,O=C1N=C(N2CCCC2)S/C1=C\c1cccc(Br)c1,58.2% (active)
13,O=C(Nc1ccc(Cl)cn1)Nc1cccs1,31.4% (inactive)
14,COc1ccc2[nH]c(=O)c(CN(CC3CCCO3)C(=O)Nc3ccccc3)cc2c1 (stereo unspecified),32.6% (inactive)
15,COc1ccc(C2CC(=O)n3c(nc4ccccc43)S2)cc1OC (stereo unspecified),11.9% (inactive)
16,CC(=O)Oc1cccc(N2C(=O)CC(Nc3ccc(N4CCOCC4)cc3)C2=O)c1 (stereo unspecified),18.5% (inactive)
17,O=C(NCc1cccnc1)c1ccc(CS(=O)(=O)c2ccc(Br)cc2)o1,100% (active)
18,CCOC(=O)CSc1nnc(CNC(=O)c2cccs2)n1-c1ccccc1,-5.7% (inactive)
19,O=C1/C(=C\Nc2ccccc2)CCN1c1ncccn1,7.1% (inactive)
20,Cn1c(=O)c2c(nc(N3CCCCCC3)n2CC(=O)c2ccc(Br)cc2)n(C)c1=O,0.8% (inactive)
21,O=C(N/N=C\c1cccc(Br)c1)c1ccccc1-n1cccc1,73.3% (active)
22,CCOc1cc(C)c(Cl)cc1S(=O)(=O)n1nnc2ccccc21,66.1% (active)
23,Cc1cccc(N2CCN(C(=O)C3CCN(S(=O)(=O)c4cnc[nH]4)CC3)CC2)c1C,7.9% (inactive)
24,COC(=O)Nc1ncc(CN2C(=O)c3ccccc3C2=O)s1,8.1% (inactive)
25,Oc1ccccc1CNc1ncc(Br)cc1Br,39.4% (inactive)
26,CCN(CC)C(=O)CSc1nnc(CNc2ccc(F)cc2)n1Cc1ccco1,-8.4% (inactive)

row,SMILES,inhibition
1,O=C(Cn1cc(/C=N/NC(=O)c2cccc(C(F)(F)F)c2)c2ccccc21)Nc1ccc(F)cc1,9.9% (inactive)
2,CCOc1ccccc1N(CC(=O)Nc1ccccc1C(=O)OC)S(C)(=O)=O,14.5% (inactive)
3,O=C1CC2(CCCCC2)Oc2ccc(OCC(=O)N3CCOCC3)cc21,-3.8% (inactive)
4,CC1=Nn2c(nnc2-c2ccccc2)SC1,-2% (inactive)
5,CCOc1ccccc1C(=O)NCCCn1ccnc1,93.4% (active)
6,CCOC(=O)N1CCN(CC(=O)n2c(C)c(C)c3ccccc32)CC1,37.1% (inactive)
7,CCOC(=O)C1=C(C)Nc2sc(C(=O)c3ccc(Br)cc3)c(N)c2C1c1ccc(C(=O)OC)cc1 (stereo unspecified),88.2% (active)
8,O=C(CN1C(=O)C2C3C=CC(C3)C2C1=O)Nc1nc(-c2ccccn2)cs1 (stereo unspecified),-13.1% (inactive)
9,CCCCOC(=O)c1[nH]c(C)c(C(=O)OC)c1C,81.6% (active)
10,Cn1nnnc1SCc1cc(=O)[nH]c2ccccc12,2.9% (inactive)
11,O=C(NCC1CCC(C(=O)O)CC1)OCc1ccccc1 (stereo unspecified),2.9% (inactive)
12,CN(C)CC(O)COc1ccc(C(C)(C)c2ccc(OCC(O)CN(C)C)cc2)cc1 (stereo unspecified),-7.2% (inactive)
13,O=C1CN(C(=O)COC(=O)C2CC(=O)N(Cc3ccco3)C2)c2ccccc2N1 (stereo unspecified),-8.7% (inactive)
14,COc1ccc(S(=O)(=O)Nc2ccc3oc(C)c(C(C)=O)c3c2)cc1,67.4% (active)
15,CCN1CCN(C(=O)c2cc3cc4ccc(OC)cc4nc3s2)CC1,-9.4% (inactive)
16,CCCc1cc(-c2n[nH]c(=S)n2Cc2ccccc2)cs1,5.4% (inactive)
17,CCOc1ccc(-c2nc(C)sc2CC(=O)O)cc1,12.3% (inactive)
18,c1cncc(-c2nnc3n2C2(CCCCC2)Cc2ccccc2-3)c1,3% (inactive)
19,CCOC(=O)C1=C(c2ccccc2)O/C(=C(/C(=O)OC)C(F)(F)F)S1,11.1% (inactive)
20,CC1=NN(c2cccc(Cl)c2)C(=O)C12CC(C)=C(C)CS2 (stereo unspecified),90% (active)
21,CCOc1cc(C(=O)Nc2ncccn2)cc(OCC)c1OCC,7.1% (inactive)
22,O=[N+]([O-])c1ccccc1NCc1ccc(Cl)cc1,21% (inactive)
23,CC1=C(C(=O)Nc2ccccc2)C(c2ccco2)C(C#N)=C(SCC(N)=O)N1 (stereo unspecified),2.2% (inactive)
24,Cc1nnc(NCCO)c2ccccc12,7.5% (inactive)
25,COc1ccc(C(=S)Nc2ccccc2)cc1,65.2% (active)
26,O=C(c1cccs1)N(C(=O)c1cccs1)c1ccccn1,23% (inactive)

row,SMILES,inhibition
1,COc1cc(/C=C2\SC(=S)N(Nc3ncc(C(F)(F)F)cc3Cl)C2=O)cc(OC)c1OC,31.7% (inactive)
2,O=c1onc(-c2cccs2)n1Cc1ccccc1,79.9% (active)
3,CCOc1nc(NCCN2CCOCC2)nc(Nc2ccc(C)cc2)n1,11.1% (inactive)
4,CN(CC(=O)Nc1cccc2c1CCCC2)S(=O)(=O)c1ccc(Cl)cc1,-15.4% (inactive)
5,N=c1oc2ccccc2cc1C(=O)N/N=C/c1ccccc1,31.7% (inactive)
6,CC1CN(c2cc(=O)n(-c3cccc(Br)c3)c(=O)[nH]2)CC(C)O1 (stereo unspecified),-14.8% (inactive)
7,COC(=O)c1ccc(S(=O)(=O)c2ccc(C(=O)OC)s2)s1,24.5% (inactive)
8,Cn1nc(-c2ccccc2)c(-c2nc(-c3ccc(Cl)cc3)no2)c1Cl,-16.4% (inactive)
9,O=c1cc(CN2CCN(c3cccc(Cl)c3)CC2)c2cc3c(cc2o1)CCCC3,12.6% (inactive)
10,O=C(NC(Cc1ccccc1)C(=O)N1CCCC1C(=O)O)c1ccccc1 (stereo not drawn) (Bz-Phe-Pro-OH; configuration not given here),-4.1% (inactive)
11,CC(C)COC(=O)C1C2C=CC3(CN(C(C)c4ccc(Br)cc4)C(=O)C13)O2 (stereo unspecified),31% (inactive)
12,O=C(Nc1ccccc1)c1ccccc1NC(=O)C(F)(F)F,33.4% (inactive)
13,CCNc1nc(N)nc(-c2cc(Cl)ccc2OC)n1,24.4% (inactive)
14,O=C(Oc1ccccc1)c1ccc2nccnc2c1,20.3% (inactive)
15,O=C(CCN1C(=O)c2ccccc2C1=O)NCCN1CCOCC1,-17.4% (inactive)
16,ONC(=Nc1ccccc1)c1ccccc1Cl,32.8% (inactive)
17,CC(=O)N1C(=O)C2(Nc3ccccc3N2)c2ccccc21,-7.6% (inactive)
18,S=C1NC(c2ccccc2)=NCN1c1ccc(Br)cc1,52.3% (active)
19,O=S(=O)(O)c1nc2ccccc2n1Cc1ccc(Cl)cc1Cl,11.3% (inactive)
20,O=C(NCCCN1CCN(Cc2ccccc2)CC1)C1CCN(S(=O)(=O)N2CCCC2)CC1,-1.9% (inactive)
21,O=C(CCn1c(=O)[nH]c2ccccc2c1=O)NCCCN1CCN(c2cccc(Cl)c2)CC1,13.5% (inactive)
22,O=C1C(C=NCC2CCCO2)=C(O)c2ccccc21 (stereo unspecified),8.1% (inactive)
23,O=S(=O)(Nc1nccs1)c1ccc2c(c1)OCCO2,56.7% (active)
